This excerpt belongs to a sample that is enriched for hits.
mHTT CaM bind: inhibitors of human mutant huntingtin-calmodulin interaction; P42858; AlphaScreen His-mHTT/GST-CaM binding, luminescence; inhibition, % at 15 µM; 3.6% of 190,000 active; AID 1671202;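 further: 0% = both proteins with DMSO and 100% = one protein alone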
Target sequence (P42858 whole entry, looked up, stated change not applied): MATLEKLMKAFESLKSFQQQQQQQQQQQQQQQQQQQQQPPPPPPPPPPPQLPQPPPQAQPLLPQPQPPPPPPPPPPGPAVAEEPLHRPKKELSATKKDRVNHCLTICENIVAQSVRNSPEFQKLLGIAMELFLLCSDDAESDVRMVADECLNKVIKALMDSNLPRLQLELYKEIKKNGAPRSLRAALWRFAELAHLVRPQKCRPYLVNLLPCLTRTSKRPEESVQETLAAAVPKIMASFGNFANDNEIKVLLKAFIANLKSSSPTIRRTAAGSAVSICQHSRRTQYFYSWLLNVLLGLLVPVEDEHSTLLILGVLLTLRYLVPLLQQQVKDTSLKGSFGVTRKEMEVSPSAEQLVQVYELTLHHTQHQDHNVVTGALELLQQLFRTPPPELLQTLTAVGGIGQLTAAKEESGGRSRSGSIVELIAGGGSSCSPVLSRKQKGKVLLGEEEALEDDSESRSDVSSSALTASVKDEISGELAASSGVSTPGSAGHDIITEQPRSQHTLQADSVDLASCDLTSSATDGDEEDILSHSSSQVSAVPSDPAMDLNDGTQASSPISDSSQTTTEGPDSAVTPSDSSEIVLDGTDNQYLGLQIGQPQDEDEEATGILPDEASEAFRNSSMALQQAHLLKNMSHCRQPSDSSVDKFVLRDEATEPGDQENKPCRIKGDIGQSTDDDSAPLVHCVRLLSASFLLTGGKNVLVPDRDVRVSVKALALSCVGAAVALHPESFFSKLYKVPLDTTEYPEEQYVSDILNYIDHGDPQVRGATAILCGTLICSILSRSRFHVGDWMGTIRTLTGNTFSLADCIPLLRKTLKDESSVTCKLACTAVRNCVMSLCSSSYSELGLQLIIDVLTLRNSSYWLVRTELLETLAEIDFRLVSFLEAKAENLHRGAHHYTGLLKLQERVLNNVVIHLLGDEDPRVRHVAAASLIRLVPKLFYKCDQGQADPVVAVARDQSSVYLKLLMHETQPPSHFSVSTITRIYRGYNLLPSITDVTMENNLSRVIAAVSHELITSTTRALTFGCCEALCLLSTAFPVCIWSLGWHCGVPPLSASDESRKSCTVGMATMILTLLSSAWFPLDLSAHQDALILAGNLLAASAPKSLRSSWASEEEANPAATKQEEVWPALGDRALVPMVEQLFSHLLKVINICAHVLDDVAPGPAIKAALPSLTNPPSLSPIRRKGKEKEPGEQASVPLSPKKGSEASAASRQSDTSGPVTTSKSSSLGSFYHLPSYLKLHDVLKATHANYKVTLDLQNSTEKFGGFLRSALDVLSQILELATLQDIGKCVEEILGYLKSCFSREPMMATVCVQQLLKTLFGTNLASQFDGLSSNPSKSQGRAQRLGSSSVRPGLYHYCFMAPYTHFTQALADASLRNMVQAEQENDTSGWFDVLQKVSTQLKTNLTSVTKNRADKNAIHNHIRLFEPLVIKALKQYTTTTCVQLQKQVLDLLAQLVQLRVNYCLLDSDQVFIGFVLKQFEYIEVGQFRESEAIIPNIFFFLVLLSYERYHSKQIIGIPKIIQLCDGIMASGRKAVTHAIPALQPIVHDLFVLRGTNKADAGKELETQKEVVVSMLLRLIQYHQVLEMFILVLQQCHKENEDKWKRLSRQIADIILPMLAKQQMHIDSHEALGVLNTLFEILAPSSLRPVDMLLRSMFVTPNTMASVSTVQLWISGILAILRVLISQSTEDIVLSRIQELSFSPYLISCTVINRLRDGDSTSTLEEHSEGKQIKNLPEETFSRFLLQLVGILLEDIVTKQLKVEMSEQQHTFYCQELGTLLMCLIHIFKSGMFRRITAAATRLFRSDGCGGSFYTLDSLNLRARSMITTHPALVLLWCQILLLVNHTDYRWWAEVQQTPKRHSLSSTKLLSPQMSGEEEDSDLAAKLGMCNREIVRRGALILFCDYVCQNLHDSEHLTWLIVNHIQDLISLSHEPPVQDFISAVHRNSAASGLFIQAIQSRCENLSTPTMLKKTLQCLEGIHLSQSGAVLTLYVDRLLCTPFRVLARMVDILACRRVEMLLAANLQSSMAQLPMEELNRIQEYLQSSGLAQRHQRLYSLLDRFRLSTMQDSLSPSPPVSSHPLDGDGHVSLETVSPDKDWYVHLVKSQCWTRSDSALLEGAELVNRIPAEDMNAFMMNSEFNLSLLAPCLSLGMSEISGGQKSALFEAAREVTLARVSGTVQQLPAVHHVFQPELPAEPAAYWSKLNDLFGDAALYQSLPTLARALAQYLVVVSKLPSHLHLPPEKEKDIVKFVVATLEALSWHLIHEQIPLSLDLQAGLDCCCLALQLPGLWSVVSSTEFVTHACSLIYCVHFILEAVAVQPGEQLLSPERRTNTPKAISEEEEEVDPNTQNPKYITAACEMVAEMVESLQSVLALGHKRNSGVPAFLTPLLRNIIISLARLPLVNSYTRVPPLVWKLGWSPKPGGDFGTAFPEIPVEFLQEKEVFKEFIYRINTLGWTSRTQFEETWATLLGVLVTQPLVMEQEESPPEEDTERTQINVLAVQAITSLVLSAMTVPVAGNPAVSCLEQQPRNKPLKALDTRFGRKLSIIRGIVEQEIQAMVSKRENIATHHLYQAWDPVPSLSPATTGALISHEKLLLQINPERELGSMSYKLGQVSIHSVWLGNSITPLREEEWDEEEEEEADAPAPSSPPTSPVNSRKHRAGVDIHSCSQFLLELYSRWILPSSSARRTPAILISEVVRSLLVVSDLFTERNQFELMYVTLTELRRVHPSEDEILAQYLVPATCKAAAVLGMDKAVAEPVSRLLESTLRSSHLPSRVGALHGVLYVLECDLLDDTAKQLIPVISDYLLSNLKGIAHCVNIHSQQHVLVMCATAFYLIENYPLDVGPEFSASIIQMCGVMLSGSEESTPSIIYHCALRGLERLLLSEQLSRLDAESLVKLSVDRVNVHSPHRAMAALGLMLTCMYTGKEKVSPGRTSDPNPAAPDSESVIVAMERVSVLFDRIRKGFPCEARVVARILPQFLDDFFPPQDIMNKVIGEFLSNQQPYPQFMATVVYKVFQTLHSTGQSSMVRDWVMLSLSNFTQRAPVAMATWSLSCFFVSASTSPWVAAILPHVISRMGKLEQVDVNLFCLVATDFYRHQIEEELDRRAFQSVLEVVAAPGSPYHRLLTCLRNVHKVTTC
Pf apPOL block: Pf-apPOL DNA polymerase inhibition; Recombinant Pf-apPOL, molecular beacon fluorescence, 1.5 h; inhibition, % at 10 µM; 0.25% of 210,000 active; AID 1794808
Numbers without * were called inactive; · = not tested or not shown; + = active, no number. No stated cut-off is given here; in the data, active means inhibition above about 50%; inactive means the rest.

SMILES	mHTT CaM bind	Pf apPOL block
O=C(C[n+]1ccc2ccccc2c1)c1cc2ccccc2oc1=O	84.6*	1.1
CCCCCCN1C[C@H](n2cc(C3CC3)nn2)[C@@H](O)C[C@@H]1c1ccccc1	99.3*	0.1
CC(C)(C)c1ccc(-c2nc3cc(N)ccc3o2)cc1	27.0	-7.4
C[C@H]1[C@@H]2C[C@H]([C@H]3CCCCN31)[C@H](OC(=O)Nc1ccc(C(F)(F)F)cc1)C2	76.3*	-2.9
O=C(NCC1(c2cccs2)CCOCC1)c1ccccc1F	-8.8	-2.9
CSc1cccc(NC(=O)N2CCC3(CC2)Nc2cc(F)ccc2-n2cccc23)c1	25.1	-1.6
ON=C(/C=C/c1ccccc1)/C=C/c1ccccc1	-4.6	·
COc1ccc2c(c1)c(CC(=O)NCc1cccnc1)c(C)n2C(=O)c1ccc(Cl)cc1	58.0*	-3.7
CCCCC(CCC(=O)Nc1ccccn1)C(=O)O (stereo unspecified)	-5.0	-2.2
CCC(C)N=Cc1c(C)[nH]n(-c2ccccc2)c1=O (stereo unspecified)	3.0	0.8
CCN(CC)c1ccc(C(Nc2ccccn2)c2ccc3cccnc3c2O)cc1 (stereo unspecified)	100.0*	-1.0
CCOc1ccccc1C(=O)N1CCc2nc(-c3ccc(Cl)cc3)ncc2C1	-4.0	-2.4
Cc1c2c(n(Cc3c(F)cccc3F)c1C(=O)NCc1ccccn1)CCCC2	17.4	-1.5
Cc1ccc(NC(=O)CN2C(=O)CC(c3ccccc3)=Nc3cccnc32)c(C)c1	-5.7	3.1
O=C(NC1CCCc2ccccc21)C1CCN(Cc2c[nH]c3ccccc23)CC1 (stereo unspecified)	69.5*	-1.6
COc1ccc(C)c2sc(NC(=O)c3ccc([N+](=O)[O-])cc3)nc12	-20.3	-5.0
Cc1cc(C)cc(C(=O)N2CCCC(C(=O)Nc3ccc(Cl)cc3F)C2)c1 (stereo unspecified)	-7.8	2.3
CCN1C=C(Cc2cccs2)C2=C(C1)C(c1cccs1)C(C#N)=C(N)O2 (stereo unspecified)	72.0*	1.9
CCOc1ccc(-n2nc3cc(C)c(NC(=O)c4ccc(OC)c([N+](=O)[O-])c4)cc3n2)cc1	0.1	8.0
O=C(c1ccc(-c2ccccc2)cc1)N1CCN(C(=O)c2cccnc2)CC1	8.9	-8.2
Cc1cccc(C(=O)NC(Nc2cccc([N+](=O)[O-])c2)C(Cl)(Cl)Cl)c1 (stereo unspecified)	11.0	2.4
CC(C)Cc1ccc(S(=O)(=O)n2cc([N+](=O)[O-])cn2)cc1	100.0*	-3.3
O=C(Nc1ccc(Br)cc1)c1cc(S(=O)(=O)NCc2ccccc2)ccc1Cl	7.0	1.7
CC1c2cccn2CCN1C(=O)Nc1ccccc1 (stereo unspecified)	7.2	1.0
CC(=O)NCC(=O)N(C)C(C(=O)Nc1ccc2c(c1)OCO2)c1ccccc1 (stereo unspecified)	5.0	-2.0
SMILES	mHTT CaM bind	Pf apPOL block
Cc1ccc2ccc(C(Nc3ccccn3)c3cccc(O)c3)c(O)c2n1 (stereo unspecified)	76.0*	-15.6
CCOc1ccc2nc(NC(=O)c3cc(=O)c(OCc4ccccc4)cn3C)sc2c1	-9.9	-5.9
O=C(CCN1CCCCCC1)Nc1ccccc1	3.2	-10.7
CC(C)C(=O)N(C)CC(=O)N1N=C(c2ccccc2F)CC1c1ccc(F)cc1 (stereo unspecified)	14.3	-1.8
CCSc1ccccc1C(=O)Nc1cccc2ccc(-n3ccnc3)nc12	82.1*	-3.1
COc1cc2c(cc1OC)C(COc1ccc(F)cc1)N(C(=O)Cc1ccc(F)cc1)CC2 (stereo unspecified)	61.0*	-2.8
O=[N+]([O-])c1cc(C2C=C(c3ccc(Cl)cc3)Nc3ncnn32)ccc1Cl (stereo unspecified)	22.0	-3.3
Cc1ccc(-c2ccccc2N)o1	19.3	-1.2
COc1ccc(-c2cc(=O)[nH]c(SCc3nc(-c4ccccc4OC)oc3C)n2)cc1	26.2	-1.9
Cc1cccc(CS(=O)(=O)Cc2ccc(C(=O)NCCCOC(C)C)o2)c1	-2.0	-11.6
O=C(c1ccoc1)N1CCCC(c2ccnc(Nc3cccc(F)c3)n2)C1 (stereo unspecified)	72.0*	-2.5
Cc1nc(NC(=O)c2ccc(-n3ccnc3)nn2)sc1C	90.0*	6.8
CCN(CC)CCC(c1ccc(N(C)C)cc1)c1c(OC)cc(OC)c2c1OC(=O)CC2c1ccc(N(C)C)cc1 (stereo unspecified)	100.6*	0.4
CC(O)c1cccc(NC(=O)C2C3C=CC(O3)C2C(=O)O)c1 (stereo unspecified)	-2.0	2.8
COc1ccc([N+](=O)[O-])cc1NCc1ccccc1F	-46.5	-1.2
CCCN1CCCc2cc(CCNC(=O)COCC)ccc21	58.7*	-4.6
Cn1c(=O)c(NCCCN2CCCc3ccccc32)nc2ccncc21	59.9*	12.0
COc1cc(C(=O)N2N=C(c3ccccc3)CC2c2ccc(N(C)C)cc2)cc(OC)c1OC (stereo unspecified)	97.0*	-0.6
COCCn1cc2c3c(cccc31)CN(C(=O)c1ccccc1F)CC2	37.1	-3.8
Cc1ccc(NC(=O)c2cnc(-c3ccc(C)cc3)nc2-c2ccncc2)cc1	-0.2	-0.3
COc1ccc(Cl)cc1NC(=O)CN1C(=O)CC(C)Sc2ccccc21 (stereo unspecified)	-0.4	-4.0
NNc1nnc2c(n1)[nH]c1ccc(Br)cc12	66.7*	11.4
CCCCC(=O)Nc1c2c(nn1C(C)(C)C)CSC2	26.0	2.9
Nc1c(C(=O)Nc2ccccc2F)c2ccccn2c1C(=O)c1cccs1	-2.6	-5.5
COc1ccc(CNC(=O)c2cccc(N3CCNC(c4ccccc4)C3)n2)c(OC)c1 (stereo unspecified)	97.0*	-4.0
SMILES	mHTT CaM bind	Pf apPOL block
Cc1cccc(N2C=C(C#N)S(=O)(=O)c3cc(F)ccc32)c1C	-7.4	-0.5
O=[N+]([O-])c1cc(F)c(N2CCCC2)cc1N1CCCC1	59.1*	1.3
O=C1CCC(=O)N1c1nc2n(n1)C(c1ccccc1)C=C(c1ccc(Cl)cc1)N2 (stereo unspecified)	77.0*	9.5
Cc1ccc(NCC(O)Cn2c(C)c(C)c3ccccc32)c(C)c1 (stereo unspecified)	82.0*	-7.6
CCn1cnc2cc(NCc3ccc(N(C)C)cc3)ccc21	14.0	-5.2
O=[N+]([O-])c1ccc(N2CCN(S(=O)(=O)Cc3ccccc3)CC2)cc1	1.3	0.2
N#CC1=C(N)OC2=C(C(=O)CCC2)C1c1cc([N+](=O)[O-])cs1 (stereo unspecified)	1.0	-9.1
c1cc(Nc2cccc3nccnc23)c2nccnc2c1	22.5	-12.7
O=[N+]([O-])c1cc(C(F)(F)F)cc([N+](=O)[O-])c1Sc1ccccn1	·	7.1
CCOc1cc([N+](=O)[O-])cc(/C=C2\SC(=O)NC2=O)c1O	6.0	70.9*
CCOC(=O)c1ccc(OCC2c3cc(OC)c(OC)cc3CCN2C(=O)c2cc(OCC)c(OCC)c(OCC)c2)cc1 (stereo unspecified)	0.0	1.8
CCOc1cc(C(=O)Nc2cc(C)c(Cl)cc2OC)cc(OCC)c1OCC	3.7	-1.8
COCCCNC(=O)C1CCN(c2ncccc2-c2nc(-c3cccc(C)c3)no2)CC1	-3.6	-2.5
S=c1[nH]nc(-c2ccccn2)n1/N=C/C=C/c1ccco1	+	·
CCc1ccc(N(CC)C(=O)c2ccc3[nH]c4c(c3c2)CN(C(C)=O)CC4)cc1	68.3*	-2.3
COc1ccc(-c2cc(C(=O)O)c3cc(C)ccc3n2)cc1	-3.4	-5.4
CC(C)(Oc1ccc(Cl)cc1)C(=O)N1CCN(c2cccc(Cl)c2)CC1	19.7	-5.8
O=C(NC(Nc1ccc([N+](=O)[O-])cc1)C(Cl)(Cl)Cl)c1cccc([N+](=O)[O-])c1 (stereo unspecified)	98.0*	-0.9
Cc1nnc2ccc(-c3noc(CCc4ccccc4)n3)cn12	-2.6	2.7
Cc1nn(C(=O)c2sc3ccccc3c2Cl)c2c1C1C(C2)C1(C)C (stereo unspecified)	-15.0	-0.7
O=[N+]([O-])c1ccc(-c2csc(-c3ccc(Cl)cc3)n2)cc1	·	5.7
O=C(Nc1ccc2c(c1)OCCO2)c1ccc(CN2CCc3ccccc3C2)cc1	-0.3	-2.6
CC1CCN(C(=O)C2=CN(c3ccc(F)cc3)c3ccccc3S2(=O)=O)CC1	2.3	-1.0
COc1ccc(CCC(=O)N2CCC(C(=O)Nc3nccs3)CC2)cc1	-9.9	-5.2
O=[N+]([O-])c1ccc(Cc2ncccc2O)cc1	-5.1	-3.1

High-throughput results from PubChem BioAssay.
